Screens (PubChem BioAssay)
This is a sample that favours compounds with a hit; in the whole collection about 2.4% have one here.
M1 ag – human M1 muscarinic receptor agonists, primary screen, Fluo-8 calcium fluorescence, CHO-K1 cells, HTS | actives 0.33% (n = 360,000) | Muscarinic acetylcholine receptor M1 (Homo sapiens), P11229 | activation, % at 3 µM | CHO-K1 hM1, agonist mode; 0% DMSO, 100% acetylcholine EC100;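 active = activation above the run's mean compound activation plus 3 SD, cut at about 16% in these data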;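 note: peak over basal fluorescence ratio within a 140 s kinetic read after compound addition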
Target sequence (P11229 whole entry, looked up): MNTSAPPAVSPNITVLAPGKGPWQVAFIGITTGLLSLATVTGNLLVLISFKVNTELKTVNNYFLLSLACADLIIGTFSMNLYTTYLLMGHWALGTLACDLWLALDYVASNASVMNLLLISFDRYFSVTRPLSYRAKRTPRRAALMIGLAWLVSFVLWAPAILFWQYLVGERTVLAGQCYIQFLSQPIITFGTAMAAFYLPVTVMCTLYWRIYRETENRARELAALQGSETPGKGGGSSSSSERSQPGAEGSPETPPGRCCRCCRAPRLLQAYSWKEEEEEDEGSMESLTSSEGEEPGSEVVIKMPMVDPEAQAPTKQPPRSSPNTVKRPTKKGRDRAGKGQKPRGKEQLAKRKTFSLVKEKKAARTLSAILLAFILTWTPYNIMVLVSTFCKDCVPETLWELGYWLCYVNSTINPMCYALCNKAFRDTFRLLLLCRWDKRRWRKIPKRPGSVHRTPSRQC
CHO-K1 Ca ag – counter-screen for M1 agonists: effect in parental CHO-K1 cells; actives 0.48% (n = 360,000); Fluo-8 calcium fluorescence; scaled to maximal ATP response, vehicle zero; activation, % at 3 µM; in the data active = activation above about 15%;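 note: untransfected CHO-K1 host cells lacking M1 receptor as counterscreen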
CHRM1 antagonist – human M1 muscarinic receptor antagonists, primary screen, CHO-K1 cells, Fluo-8 calcium fluorescence, 1536-well; CHO-K1 hM1, ACh EC80 antagonist; inhibition, % at 3 µM; actives 1.3% (n = 360,000); AID 588852, 2011;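 active = percent inhibition above its own plate's cutoff, namely the mean of that plate's compound wells plus 3 SD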;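 note: peak over basal fluorescence ratio during 140 s after agonist addition; 0% = ACh EC80 plus DMSO and 100% = DMSO alone without agonist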
CHO-K1 Ca antag – nonselective inhibitor or artifact in parental CHO-K1 cells | actives 0.6% (n = 360,000) | ATP-induced calcium, Fluo-8 fluorescence | inhibition, % at 3 µM | AID 602250;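 active = inhibition above a per-plate cutoff, the plate's mean sample inhibition plus 3 SD, cut at about 24% in these data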;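 note: 0% = DMSO plus EC80 ATP and 100% = DMSO alone without ATP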
M1 PAM – human M1 muscarinic receptor positive allosteric modulators, primary screen, CHO-K1 cells, Fluo-8 calcium fluorescence, 1536-well | Muscarinic acetylcholine receptor M1 (Homo sapiens), P11229 | CHO-K1 hM1, ACh EC20; 0% = ACh EC20, 100% = maximal ACh | activation, % at 3 µM | actives 0.088% (n = 360,000); in the data active = activation above about 19%, passing the limit was not always enough
CHO-K1 Ca PAM – nonselective calcium activators in parental CHO-K1 cells, primary screen, counter-screen for M1 PAM project, cell-based, Fluo-8 calcium fluorescence, full deck, 1536-well | ATP EC20; 0% at ATP EC20, 100% at ATP max | activation, % at 3 µM | actives 0.02% (n = 360,000);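 active = activation above the run cutoff, the mean activation of all test compounds plus 3 SD, cut at about 40% in these data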;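 note: peak over basal fluorescence ratio in a 140 s read after ATP addition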
Numbers without * were called inactive; . = not tested or not shown.

SMILES	M1 ag	CHO-K1 Ca ag	CHRM1 antagonist	CHO-K1 Ca antag	M1 PAM	CHO-K1 Ca PAM
Cc1cc(C)n(C(=O)c2c([N+](=O)[O-])c(C)nn2C)n1	-5	0	-4	1	5	9
COCCNC(=O)CN1C(=O)CSc2cc(S(=O)(=O)N3CCCCCC3)ccc21	-1	0	-9	35*	8	-10
S=C(Nc1ccc(Oc2ccccc2)cc1)NC1CCCCC1	1	6	-8	7	-13	-2
Cn1c(C(=O)NCCCN2CCc3ccccc3C2)cc2c(=O)n(C)c3ccccc3c21	-14	0	34*	6	-20	2
Cn1c(=O)c(Sc2ccccc2)c(O)c2ccccc21	-2	0	-1	-8	1	7
CCO[C@H]1OC(C(=O)N2CCN(Cc3ccc4c(c3)OCO4)CC2)=C[C@@H](C2CC2)[C@@H]1CCCO	-4	1	-2	-7	5	5
CCC(=O)c1ccc(OCC(O)CN2CCN(C(c3ccccc3)c3ccccc3)CC2)cc1 (stereo unspecified)	-13	1	70*	-41	-34	23
CCN1/C(=c2/s/c(=C3/C(=O)N(c4ccccc4)N=C3C)n(CC)c2=O)C=Cc2ccccc21	-4	6	-10	6	5	-13
O=C(NCC1OCCCN1S(=O)(=O)c1cc(F)ccc1F)C(=O)NC1CCCCCC1 (stereo unspecified)	-4	2	3	32*	-3	2
O=C(c1ccco1)N1CCN(C(c2ccccc2Cl)c2nnnn2Cc2ccco2)CC1 (stereo unspecified)	2	4	29*	18	-16	-9
Cc1ccc(NS(=O)(=O)c2ccc3c(c2)n(C)c(=O)n3C)c(C)c1	0	18*	-10	0	7	25
CN1CCN(C(c2ccccc2)c2nnnn2C(C)(C)C)CC1 (stereo unspecified)	.	0	.	-4	.	13
O=C(COC(=O)c1cccc(Cl)c1)NCCN1C(=O)CSC1=O	-5	0	-4	-10	-2	9
O=C(OC(c1ccccc1)c1nccc2ccccc12)c1cc([N+](=O)[O-])cc([N+](=O)[O-])c1 (stereo unspecified)	-8	12	35*	4	-18	17
CC(C)OC(=O)c1c2c(n3ccccc13)C(=O)c1ccccc1C2=O	12	18*	20	4	-3	14
O=C(Nc1ccc(OC(F)(F)F)cc1)N1CCN(c2ccnc3cc(Cl)ccc23)CC1	-2	5	18	27*	-9	-21
CCCCC(=O)NNC(=S)NC(=O)c1ccc(C)cc1	39*	14	0	-1	-2	6
COc1cc(/C=C2\C(=O)N(c3cccc(C(=O)O)c3)N=C2C)ccc1OCc1ccccc1	-3	0	-8	-1	3	-10
CC1=C(C(=O)Nc2ccccc2)C(c2ccco2)C(C#N)=C(SCC(=O)OC(C)C)N1 (stereo unspecified)	-1	4	33*	14	-10	1
Cc1onc(-c2ccccc2)c1C(=O)N1CCN(S(=O)(=O)c2ccc(OC(F)(F)F)cc2)CC1	-6	1	3	-11	-1	2
CCCOc1ccc(C(O)(CCC)CCN2CCCCC2)cc1 (stereo unspecified)	-5	1	66*	4	-23	-3
COc1ccccc1C(=O)N(CCC1CCCN1C)c1nc2ccccc2s1 (stereo unspecified)	-3	6	51*	-10	-23	2
CCn1ccnc1CN1CCC(CO)(CCOc2ccccc2)CC1	-13	0	1	6	-9	-4
CC1CCCCC12NC(=O)N(CC(=O)c1ccc3c(c1)OCO3)C2=O (stereo unspecified)	3	0	-12	32*	9	-20
O=C(NCC1CCN(Cc2ccccc2F)CC1)C1CCCN(c2ncnc3c2nc2n3CCCCC2)C1 (stereo unspecified)	-6	0	91*	-14	-24	-7
SMILES	M1 ag	CHO-K1 Ca ag	CHRM1 antagonist	CHO-K1 Ca antag	M1 PAM	CHO-K1 Ca PAM
Cc1nc2nc(SCC(=O)NCCN3CCOCC3)nn2c(C)c1Cc1ccccc1	-4	0	-4	-3	1	-3
Cc1n[nH]c(=O)c2c(NC(=O)CSc3nnc(-c4ccncc4)n3C)oc(C)c12	-3	2	-7	-14	5	13
COc1ccc(CCC(=O)Nc2cc3c4c(c2)CC(=O)N4CCC3)cc1	-4	0	-7	-4	8	-5
Cc1cccc(NC(=O)CN2C(=S)NC(C)(C)CC2C)c1 (stereo unspecified)	-8	1	-7	-3	9	17
Cc1c(C)n(Cc2ccccc2)c2ncnc(Cl)c12	-1	9	35*	19	-19	-25
O=C(CNC(=O)c1ccc(S(=O)(=O)N2CCCC2)cc1)N/N=C/c1c(Cl)cccc1Cl	-6	20*	16	21	-13	-15
COc1ccc(C(=O)Nc2nc(CC(=O)NCc3ccc(F)cc3)cs2)cc1	1	20*	17	12	-13	-13
COc1cc(C(=O)Oc2cccc(Nc3ncnc4ccccc34)c2)cc(OC)c1OC	0	11	41*	11	-20	-3
C[C@H]1COc2cccc(N3CCC[C@@H]3CO)c2S(=O)(=O)N1	.	1	.	-10	.	-9
O=C1CC(N2CCN(c3ccc(O)cc3)CC2)C(=O)N1Cc1cccs1 (stereo unspecified)	-4	1	-6	3	3	-2
O=C1CC(N2CCN(C/C=C/c3ccccc3)CC2)C(=O)N1Cc1cccs1 (stereo unspecified)	-8	2	87*	-20	-24	16
Cc1nn(C(C)C(=O)NCCN2CCCCCC2)c(=O)c2nn(-c3ccccc3)c(C)c12 (stereo unspecified)	-5	0	58*	-2	-21	-7
CC(Oc1ccccc1Cl)C(=O)Nc1ccc(S(=O)(=O)N2CCCC2)cc1 (stereo unspecified)	-3	4	91*	0	-27	13
CCC(=O)NC(=S)NNC(=O)c1ccc(OC)cc1	-4	0	0	-12	-1	-3
Cc1ccc2nc(NC(=O)COC(=O)CSc3nc(C)cc(C)n3)sc2c1	-2	2	1	-3	-5	1
C=CCn1c(SCC(=O)N(CC)CC)nc(O)cc1=O	1	0	-3	-22	4	3
CCCOP(=O)(c1ccc(N(C)C)cc1)C(Nc1ccccc1)c1ccc(N(C)C)cc1 (stereo unspecified)	-3	0	6	-8	-5	21
CCOC(=O)c1ccccc1Cc1nc2ccccc2c(=O)[nH]1	-8	0	98*	-2	-26	11
CCOc1ccc(NC(=O)c2cccc(NC3=NC4CS(=O)(=O)CC4S3)c2)cc1 (stereo unspecified)	-3	0	-10	4	7	13
